Laboratory results: PubChem BioAssay AID1210 (NMMLSC, 2008)
Calls of active or inactive are those of the source.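 How the source made its calls: active means blocks over 70% of labeled estradiol binding at 10 µM, or over a set limit at 100 nM; inactive means the rest.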

These compounds were tested against Estrogen receptor beta (Homo sapiens) (UniProt Q92731) (assay: displacement of fluorescent estrogen from ERbeta – cell-based, Cos7 ERbeta-GFP, flow cytometry, primary screen (AID 1210;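 further: 0% = DMSO vehicle wells and 100% = complete loss of labeled estradiol signal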)). Conditions: fluorescent estrogen binding, at 10 µM, stronger effect = higher value.
Estrogen receptor beta (Homo sapiens), sequence (Q92731 whole entry, looked up): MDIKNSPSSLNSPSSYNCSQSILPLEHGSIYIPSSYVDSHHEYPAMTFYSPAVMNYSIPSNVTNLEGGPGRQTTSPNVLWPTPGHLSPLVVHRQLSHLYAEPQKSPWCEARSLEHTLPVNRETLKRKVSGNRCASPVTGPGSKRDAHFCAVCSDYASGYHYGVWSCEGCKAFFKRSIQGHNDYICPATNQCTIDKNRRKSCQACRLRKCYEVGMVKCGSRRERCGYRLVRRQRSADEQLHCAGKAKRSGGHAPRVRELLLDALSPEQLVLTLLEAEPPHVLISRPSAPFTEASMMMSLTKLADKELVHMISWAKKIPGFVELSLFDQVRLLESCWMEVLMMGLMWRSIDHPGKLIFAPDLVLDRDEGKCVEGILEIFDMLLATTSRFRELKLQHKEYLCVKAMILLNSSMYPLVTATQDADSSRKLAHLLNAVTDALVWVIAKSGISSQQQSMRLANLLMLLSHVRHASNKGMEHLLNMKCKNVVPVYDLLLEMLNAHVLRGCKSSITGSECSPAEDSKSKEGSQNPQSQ
COc1ccccc1N1CCN(C(=O)c2cc3c(s2)CCC3)CC1 was tested, and the inhibition was 22% (inactive).
For COc1ccc2c(c1)c1nc3ccccc3nc1n2CCCN1C(=O)c2ccccc2C1=O, the inhibition was 49% (inactive).
In the case of COc1ccccc1-c1nnc2n1N=C(c1ccc(O)c(O)c1)CS2, the inhibition is reported as 69% (inactive).
For CC(=O)c1ccc2c(c1)C1C=CCC1C(c1ccc(S(=O)(=O)N3CCOCC3)cc1)N2 (stereo not drawn), the inhibition was 78% (active).
For ON=C1/C(=N\O)CC2(C/C1=N/O)OCCO2, the inhibition was 28% (inactive).
For CCOC(=O)CSc1nn(C)c(=S)s1, the inhibition was 47% (active).
With Cc1cs/c(=N\N=C\c2ccc(O)cc2)n1Cc1ccco1 the inhibition was 45% (inactive).
With CCN1CCc2nc(NC(=O)Cc3ccc4c(c3)OCCO4)sc2C1 the inhibition was 26% (inactive).
For COC(=O)c1ccc(CC(=O)c2ccc(O)cc2O)o1, the inhibition was 44% (inactive).
In the case of O=C(c1cc2ncc(Br)cn2n1)N1CCOCC1, the inhibition is reported as 68% (inactive).
For COc1ccc2c(c1)C1C=CCC1C(c1cc3c(cc1Br)OCO3)N2 (stereo not drawn), the inhibition was 0% (inactive).
For COc1ccc(-c2nn(-c3ccccc3)cc2/C=C2/SC(=S)N(Cc3ccco3)C2=O)c(C)c1, the inhibition was 57% (inactive).
For Cc1ccc(N=Cc2ccc(O)cc2O)cc1F, the inhibition was 34% (inactive).
With NC(=O)c1cccc2c1C(=O)N(C1CCCCC1)C2 the inhibition was 3% (inactive).
In the case of CCn1c(SCC(=O)N2CCOCC2)nc2oc3c(Cl)cc(Cl)cc3c(=O)c2c1=O, the inhibition is reported as 56% (inactive).
In the case of Cn1cccc1/C=C1\SC(=O)N(c2ccc(O)cc2)C1=O, the inhibition is reported as 31% (inactive).
For O=C(Nc1ccc(O)cc1C(=O)O)c1ccc2c(c1)C(=O)N(Cc1ccco1)C2=O, the inhibition was 52% (active).
Cc1ccc(-n2c(SCC(=O)NNC(=S)Nc3ccccc3)nc3ccccc3c2=O)cc1 was tested, and the inhibition was 34% (inactive).
With CC(=O)c1ccc(NC(=S)N2CCCC(CO)C2)cc1 (stereo not drawn) the inhibition was 49% (inactive).
COC(=O)c1ccc2c(=O)n(CCCCCC(=O)NCc3ccc4c(c3)OCO4)c(=O)[nH]c2c1 was tested, and the inhibition was 68% (inactive).
With Cc1ccccc1CSCC(=O)NC(=O)NCc1ccco1 the inhibition was 27% (inactive).
In the case of Cc1nn(-c2ccc(Cl)cc2)c2sc(C(=O)N3CCN(c4ccccn4)CC3)cc12, the inhibition is reported as 50% (inactive).
In the case of O=C(CSc1nc2ccccc2c(=O)[nH]1)c1ccc(O)c(O)c1, the inhibition is reported as 36% (inactive).
In the case of Cc1ccc2nc(/C(C#N)=C\c3ccc(N4CCCCC4)c([N+](=O)[O-])c3)[nH]c2c1, the inhibition is reported as 15% (inactive).
In the case of Cc1ccc(NC(=O)CN2C(=O)S/C(=C/c3ccc(-c4cc(C(=O)O)ccc4C)o3)C2=O)cc1C, the inhibition is reported as 36% (inactive).
In the case of COc1ccc(C2Nc3ccccc3C(=O)N2c2ccccc2)cc1COc1ccccn1 (stereo not drawn), the inhibition is reported as 18% (inactive).
For COc1ccc(N2C(=O)c3ccccc3NC2c2ccc(OC)c(COc3ccccn3)c2)cc1 (stereo not drawn), the inhibition was 40% (inactive).
In the case of C1CCC(c2nn3c(-c4n[nH]c5c4CCC5)nnc3s2)CC1, the inhibition is reported as 61% (inactive).
With CCC(=O)Nc1ccc(C(=O)Cn2nc(C(=O)O)c3ccccc3c2=O)cc1 the inhibition was 64% (inactive).
O=C1NC(c2ccc(Br)cc2)Nc2sc3c(c21)CCC3 (stereo not drawn) was tested, and the inhibition was 54% (inactive).
O=C1Nc2ccccc2SC(c2ccccc2)C1O (stereo not drawn) was tested, and the inhibition was 56% (inactive).
For O=C(COC(=O)CCOc1ccccc1)NCc1ccco1, the inhibition was 54% (inactive).
With COc1ccc(CNC(=O)COC(=O)c2cc(-c3ccco3)nc3ccccc23)cc1 the inhibition was 18% (inactive).
In the case of CC1(C)CC(=O)c2c(oc3cc(O)c(O)cc23)C1, the inhibition is reported as 11% (inactive).
In the case of Oc1ccc(/C=N/n2c(-c3ccco3)csc2=Nc2cccnc2)c(O)c1, the inhibition is reported as 20% (inactive).
Cc1oc2cc(O)ccc2c(=O)c1Oc1ccccc1 was tested, and the inhibition was 22% (inactive).
In the case of COc1ccc(NC2=CC(c3cccc(OC)c3)N(c3ccc(OC)cc3)C2=O)cc1 (stereo not drawn), the inhibition is reported as 33% (inactive).
For COc1ccc(CNC(=O)c2cc(-c3cccs3)on2)cc1, the inhibition was 39% (inactive).
For Cc1ccc(C)c(/C(O)=C2/C(=O)C(=O)N(CCN3CCOCC3)C2c2ccco2)c1 (stereo not drawn), the inhibition was 23% (inactive).

Same assay, conditions: fluorescent estrogen binding, ligand binding inhibition, at 0.1 µM, stronger effect = higher value
COc1ccccc1N1CCN(C(=O)c2cc3c(s2)CCC3)CC1 was tested, and the inhibition was 4%.
COc1ccc2c(c1)c1nc3ccccc3nc1n2CCCN1C(=O)c2ccccc2C1=O was tested, and the inhibition was 18%.
COc1ccccc1-c1nnc2n1N=C(c1ccc(O)c(O)c1)CS2 was tested, and the inhibition was 21%.
For CC(=O)c1ccc2c(c1)C1C=CCC1C(c1ccc(S(=O)(=O)N3CCOCC3)cc1)N2 (stereo not drawn), the inhibition was 17%.
Work on ON=C1/C(=N\O)CC2(C/C1=N/O)OCCO2 yielded an inhibition of 31%.
CCOC(=O)CSc1nn(C)c(=S)s1 showed an inhibition of 72%.
Cc1cs/c(=N\N=C\c2ccc(O)cc2)n1Cc1ccco1 was tested, and the inhibition was 21%.
Compound CCN1CCc2nc(NC(=O)Cc3ccc4c(c3)OCCO4)sc2C1 has an inhibition of 4%.
Compound COC(=O)c1ccc(CC(=O)c2ccc(O)cc2O)o1 has an inhibition of 20%.
O=C(c1cc2ncc(Br)cn2n1)N1CCOCC1 was tested, and the inhibition was 41%.
With COc1ccc2c(c1)C1C=CCC1C(c1cc3c(cc1Br)OCO3)N2 (stereo not drawn) the inhibition was 41%.
COc1ccc(-c2nn(-c3ccccc3)cc2/C=C2/SC(=S)N(Cc3ccco3)C2=O)c(C)c1 gave an inhibition of 23%.
With Cc1ccc(N=Cc2ccc(O)cc2O)cc1F the inhibition was 15%.
Work on NC(=O)c1cccc2c1C(=O)N(C1CCCCC1)C2 yielded an inhibition of 4%.
CCn1c(SCC(=O)N2CCOCC2)nc2oc3c(Cl)cc(Cl)cc3c(=O)c2c1=O was tested, and the inhibition was 1%.
Cn1cccc1/C=C1\SC(=O)N(c2ccc(O)cc2)C1=O was tested, and the inhibition was 7%.
O=C(Nc1ccc(O)cc1C(=O)O)c1ccc2c(c1)C(=O)N(Cc1ccco1)C2=O showed an inhibition of 72%.
With Cc1ccc(-n2c(SCC(=O)NNC(=S)Nc3ccccc3)nc3ccccc3c2=O)cc1 the inhibition was 4%.
In the case of CC(=O)c1ccc(NC(=S)N2CCCC(CO)C2)cc1 (stereo not drawn), the inhibition is reported as 13%.
For COC(=O)c1ccc2c(=O)n(CCCCCC(=O)NCc3ccc4c(c3)OCO4)c(=O)[nH]c2c1, the inhibition was 20%.
With Cc1ccccc1CSCC(=O)NC(=O)NCc1ccco1 the inhibition was 35%.
With Cc1nn(-c2ccc(Cl)cc2)c2sc(C(=O)N3CCN(c4ccccn4)CC3)cc12 the inhibition was 40%.
O=C(CSc1nc2ccccc2c(=O)[nH]1)c1ccc(O)c(O)c1 gave an inhibition of 14%.
In the case of Cc1ccc2nc(/C(C#N)=C\c3ccc(N4CCCCC4)c([N+](=O)[O-])c3)[nH]c2c1, the inhibition is reported as 6%.
For Cc1ccc(NC(=O)CN2C(=O)S/C(=C/c3ccc(-c4cc(C(=O)O)ccc4C)o3)C2=O)cc1C, the inhibition was 21%.
In the case of COc1ccc(C2Nc3ccccc3C(=O)N2c2ccccc2)cc1COc1ccccn1 (stereo not drawn), the inhibition is reported as 17%.
In the case of COc1ccc(N2C(=O)c3ccccc3NC2c2ccc(OC)c(COc3ccccn3)c2)cc1 (stereo not drawn), the inhibition is reported as 9%.
Compound C1CCC(c2nn3c(-c4n[nH]c5c4CCC5)nnc3s2)CC1 has an inhibition of 19%.
For CCC(=O)Nc1ccc(C(=O)Cn2nc(C(=O)O)c3ccccc3c2=O)cc1, the inhibition was 1%.
In the case of O=C1NC(c2ccc(Br)cc2)Nc2sc3c(c21)CCC3 (stereo not drawn), the inhibition is reported as 50%.
O=C1Nc2ccccc2SC(c2ccccc2)C1O (stereo not drawn) was tested, and the inhibition was 26%.
Work on O=C(COC(=O)CCOc1ccccc1)NCc1ccco1 yielded an inhibition of 37%.
COc1ccc(CNC(=O)COC(=O)c2cc(-c3ccco3)nc3ccccc23)cc1 was tested, and the inhibition was 8%.
Compound CC1(C)CC(=O)c2c(oc3cc(O)c(O)cc23)C1 has an inhibition of 3%.
Oc1ccc(/C=N/n2c(-c3ccco3)csc2=Nc2cccnc2)c(O)c1 was tested, and the inhibition was 18%.
Cc1oc2cc(O)ccc2c(=O)c1Oc1ccccc1 gave an inhibition of 37%.
Work on COc1ccc(NC2=CC(c3cccc(OC)c3)N(c3ccc(OC)cc3)C2=O)cc1 (stereo not drawn) yielded an inhibition of 25%.
COc1ccc(CNC(=O)c2cc(-c3cccs3)on2)cc1 showed an inhibition of 23%.
Cc1ccc(C)c(/C(O)=C2/C(=O)C(=O)N(CCN3CCOCC3)C2c2ccco2)c1 (stereo not drawn) was tested, and the inhibition was 17%.
